Source: PubChem BioAssay
The list is not random: actives were taken first. Their share in the collection is about 2.6%.
Prx2 Sm inh: Schistosoma Mansoni Peroxiredoxins (Prx2) | Schistosoma mansoni peroxiredoxin 2 (Prx2) | S. mansoni Prx2 activity coupled to TGR/GSH (TGR is thioredoxin glutathione reductase), NADPH fluorescence loss, qHTS | Potency, µM | hit rate 0.07% among 65,000 | AID 448, 2006
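Prx2 activity was followed as the loss of NADPH fluorescence (ex 365/em 450 nm), read every 30 sec for 8 min after H2O2 start. The enzyme mix (50 nM Prx2, 25 nM TGR, GSH, NADPH; pH 7.4 phosphate buffer) was incubated with compound for 15 min at room temperature first.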
AmpC inh det: Promiscuous and Specific Inhibitors of AmpC Beta-Lactamase (assay with detergent); purified AmpC, nitrocefin hydrolysis with detergent; P00811; AID 584, 2007; hit rate 0.09% among 71,000; Potency, µM (series often up to 28.7 µM), for inactives: at the top dose activity change, negative = inhibition; active = well fitted curve in the direction sought with a large enough effect; inconclusive = small, poorly fitted or top-dose-only effect; also: % is scaled to controls: 0 for no effect and ±100 for the full control effect
Target sequence (P00811 whole entry, looked up): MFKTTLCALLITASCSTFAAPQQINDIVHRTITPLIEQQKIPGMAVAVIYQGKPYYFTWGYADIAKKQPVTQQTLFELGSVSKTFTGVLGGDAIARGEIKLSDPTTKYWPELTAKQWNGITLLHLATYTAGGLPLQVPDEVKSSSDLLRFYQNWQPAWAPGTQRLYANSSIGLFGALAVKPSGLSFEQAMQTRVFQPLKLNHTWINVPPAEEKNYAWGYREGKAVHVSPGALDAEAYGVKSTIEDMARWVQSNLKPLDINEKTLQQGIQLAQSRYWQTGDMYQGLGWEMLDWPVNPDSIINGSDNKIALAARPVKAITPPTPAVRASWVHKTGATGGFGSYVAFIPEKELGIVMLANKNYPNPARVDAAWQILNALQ
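E. coli AmpC (5.3 nM) in 20 mM phosphate pH 7.0 with 0.01% Triton X-100, preincubated 15 min RT with compound; nitrocefin (2 uL of 800 uM stock) hydrolysis followed by 480 nm absorbance every 20 s over 4 min.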
Anthrax LT inh: qHTS Assay for Anthrax Lethal Toxin Internalization; Cells, anthrax lethal toxin internalization, FRET ratio (460/530); Potency, µM (highest dose often 40 µM), inactives show at the highest dose activity change, negative = inhibition, actives largely listed as inhibitors; hit rate 0.67% among 70,000; also: % is scaled to controls: 0 for no effect and ±100 for the full control effect; nearly all actives have a fitted effect of over 50% in size
AmpC inh no det: Promiscuous and Specific Inhibitors of AmpC Beta-Lactamase (assay without detergent); AmpC nitrocefin hydrolysis, absorbance 480 nm, no detergent; P00811; Potency, µM (titrated, usually from 28.7 µM), for inactives: top-dose activity change, negative = inhibition; hit rate 1.8% among 71,000; also: % of control where 0% means no effect
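Enzyme, pH 7.0 phosphate. Compound titrations were pre-incubated with AmpC for 15 min at room temperature before nitrocefin (stock 800 uM) addition; product formation was recorded at 480 nm every 20 s for 4 min.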
* hit, by the source's call; u = inconclusive; x = no result given; [ ] = another dose, or the depositor's remark. Unless noted, calls follow the shape of the full dose curve. Potency is read from the fitted curve at half-maximal effect.

SMILES	Prx2 Sm inh	AmpC inh det	Anthrax LT inh	AmpC inh no det
C1CCCC1	x	7%	u	-2%
O=C(NCCN1CCOCC1)N1CCOCC1	>57	1%	-1%	-17%
O=C1c2c(O)ccc([N+](=O)[O-])c2C(=O)c2c([N+](=O)[O-])ccc(O)c21	x	4%	u	-24%
CCN1C[C@@]2(C)CC[C@H](O)[C@@]34[C@@H]5C[C@H]6[C@H](O)[C@@H]5[C@](O)(C[C@@H]6OC)[C@H](C[C@@H]23)[C@H]14	>57	-1%	u	-7%
O=c1c2ccccc2sn1-c1cc(S(=O)(=O)N2CCOCC2)ccc1N1CCOCC1	>57	-4%	0.16µM*	99%
Cc1noc(C)c1S(=O)(=O)N(CC(=O)Nc1ccc2c(c1)OCO2)c1ccc(C(C)C)cc1	>57	4%	u	-1%
Cc1ccc(-c2noc(CN3CCC(C(N)=O)CC3)n2)cc1	>57	-2%	-15%	-4%
COc1ccc(-c2[nH]ncc2-c2cnn(-c3ccccc3)c2)c(O)c1	>57	9%	13µM*	-16%
COc1cccc2c1[C@@H]1CN(CCCCn3c(=O)[nH]c4c(sc5ncc(-c6ccccc6)nc54)c3=O)C[C@H]1CO2	>57	-1%	25µM*	103%
COc1ccccc1S(=O)(=O)Cc1ccc(C(=O)NCCN2CCCC2)o1	>57	0%	-1%	2%
CN(C)[C@@H]1C(=O)C(C(N)=O)=C(O)[C@]2(O)C(=O)C3=C(O)c4c(O)cccc4[C@@](C)(O)[C@@H]3C[C@@H]12	>57	-3%	u	-3%
CCOc1c(C(N)=O)c(-c2ccccc2)c2c(=O)[nH]c3ccccc3n12	>57	1%	u	13µM*
Cc1noc(C)c1-c1nc(NCCN2CCOCC2)c2ccccc2n1	>57	6%	14%	34%
CN1CCN(CCCN2c3ccccc3Sc3ccc(Cl)cc32)CC1	>57	-2%[12.8 µM]	25µM*	61%[12.8 µM]
CCn1c(SCC(=O)c2cc(OC)ccc2OC)nnc1-c1ccncc1	>57	-4%	x	31%
Cc1ccc2c(c1)NC(=O)C(CC(=O)NCCN(C)C)O2 (stereo not given)	>57	12%	-1%	3.2µM*[single pt active]
CC1CC(C)CN(C(=O)C(NS(=O)(=O)c2ccc3c(c2)oc(=O)n3C)C(C)C)C1 (stereo not given)	>57	13%	-6%	4µM*[single pt active]
Cc1nc2ccccc2c2oc(C(=O)NCCN3CCN(C)CC3)cc12	>57	6%	u	-16%
CC(C)(C)C(=O)[C@@H]1[C@@H]2C(=O)N(c3ccc4c(c3)OCCO4)C(=O)[C@@H]2C2c3ccccc3C=CN21 (stereo not given in full)	>57	-14%	1.3µM*	19%
CC1CC(C)CN(S(=O)(=O)c2ccc(C(=O)Nc3nnc(-c4cccs4)o3)cc2)C1 (stereo not given)	>57	8%	17%	-9%
COc1cccc(-n2c(Cc3cc(=O)[nH]c(=O)[nH]3)nnc2SCc2cccnc2)c1	>57	14%	-1%	4µM*[single pt active]
COc1ncc2nc(-c3cccs3)c(=O)n(Cc3ccc(F)cc3)c2n1	>57	-3%	u	2%
Cn1c(Cn2c(=O)sc3ccccc32)nnc1SCC(=O)Nc1cccc(Cl)c1	>57	23%	7%	8%
Cc1cccc(NCc2nc(-c3ccccc3)no2)c1	>57	10%	u	2.5µM*[single pt active]
CC(C)CO/N=C1/[C@H]2O[C@@H]2[C@@H](O)[C@H]2[C@H]1CCn1c(=O)n(Cc3cc4c(cc3Cl)OCO4)c(=O)n12	x	x	-12%[8 µM]	x
SMILES	Prx2 Sm inh	AmpC inh det	Anthrax LT inh	AmpC inh no det
Cc1ncc(CO)c(CN)c1O	>57	-4%[5.75 µM]	-8%[8 µM]	-1%[5.75 µM]
Cn1cccc1C(=O)N1CCC2(CCCN(C(=O)Nc3cccc(C#N)c3)C2)CC1	>57	-1%	u	73%
Nc1cccc(N)c1	x	7%	x	-6%
COc1ccc(Oc2ncc3nc(-c4ccc(OC)cc4)c(=O)n(Cc4cccs4)c3n2)cc1	>57	-2%	u	7%
C[C@@H](CNC1CCCCC1)OC(=O)c1ccccc1	>57	-2%[12.8 µM]	-5%[3.58 µM]	-5%[12.8 µM]
CCCN1CCN(CCCNC(=O)c2cc3c(=O)n(C)c4ccccc4c3n2C)CC1	>57	12%	13µM*	4µM*[single pt active]
COC(=O)N[C@H](c1ccccc1)[C@@]1(C)C[C@@H]1[C@@H](C)C(=O)Nc1ccc2ccccc2c1	>57	-4%	10µM*	16%
CCOC(=O)N1CCN(C(=O)c2cnn3ccccc23)CC1	>57	25%	5%	4µM*[single pt active]
Cc1c(-c2nc(N)nc(Nc3ccccc3)n2)oc2ccccc12	>57	-6%	13µM*	98%
CCOC(=O)N1CCc2c(sc(NC(=O)c3ccc(Cl)s3)c2C(N)=O)C1	>57	16%	5µM*	-2%
CC(C)N(Cc1nc(-c2ccccc2)no1)C(=O)COc1ccccc1	>57	14%	u	4µM*[single pt active]
CCCc1ccc(OCc2ccc(C(=O)N3CCN(c4ccccn4)CC3)o2)c(OC)c1	>57	-5%	13µM*	125%
O=C(CSc1nc2ccccc2s1)c1sc2sc3ccccc3[n+]2c1O	>57	-7%[5.75 µM]	u	4µM*[single pt active]
O=C(CCN1CCOCC1)Nc1ccc(F)cc1F	>57	-4%[5.75 µM]	u	8%[5.75 µM]
CCCCN1C(=O)C(O)(CC(=O)c2ccco2)c2cc(Br)ccc21 (stereo not given)	>57	12%	u	2.5µM*[single pt active]
CC1CCN(S(=O)(=O)N2CCC(C(=O)N3CCC(N(C)CC4CCCO4)CC3)CC2)CC1 (stereo not given)	>57	16%	4%	4µM*[single pt active]
Cc1cc(N2CCN(C)CC2)nc2ccc(NC(=O)c3ccc(Br)o3)cc12	>57	-4%	13µM*	89%
Cc1ccnc(SCC(=O)Nc2oc(-c3ccccc3)c(-c3ccccc3)c2C#N)n1	>57	-2%	u	u
N[C@@H](Cc1cc(-c2ccc(Cl)cc2Cl)cc(CP(=O)(O)O)c1O)C(=O)O	>57	16µM*	u	u
COc1ccc(S(=O)(=O)Cc2ccc(C(=O)NCc3ccc(F)cc3)o2)cc1	>57	6%	u	4µM*[single pt active]
COc1cccc(NC(=O)c2ccc(CN3CCN(c4ccccc4)CC3)cc2)c1	>57	-5%	10µM*	32%
CCOC(=O)N1CCC(NC(=O)C2CCCN(S(=O)(=O)c3cccnc3)C2)CC1 (stereo not given)	>57	12%	-5%	4µM*[single pt active]
COc1ccc(NC(=O)NCCCN2CCCCC2C)cc1 (stereo not given)	>57	-1%	1%	-7%
COc1ccc(Cc2nc(-c3cccs3)no2)cc1OC	>57	6%	-15%	4µM*[single pt active]
COC(=O)C1CCN(C(c2cc(OC)c(OC)c(OC)c2)c2sc3nc(C)nn3c2O)CC1 (stereo not given)	>57	9%	-4%	10%
CCCC[C@@H]1C[C@H]1C(NC(=O)c1ccco1)c1ccc(-c2ccccc2)cc1 (stereo not given in full)	>57	-3%	-10%	13µM*[single pt active]
Cc1nc(NC(=O)c2ccccc2)sc1-c1csc(NCc2ccco2)n1	>57	14%	u	13µM*
